# Compound activity from PubChem.
# KB-3-1 cytotox = qHTS assay for MDR1-selective chemotherapeutics: Primary screen using the parental adenocarcinoma cell KB-3-1; KB-3-1 viability, CellTiter-Glo ATP luminescence, 72 h; AID 1347075, 2019; actives 1.4% (n = 400,000); Potency, µM (series often up to 46.1 µM), most hits filed as cytotoxic; also: % is scaled to controls: 0 for no effect and ±100 for the full control effect; nearly all actives have a fitted effect of over 60% in size
#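 Luminescent ATP read-out (CellTiter-Glo) measures survival of drug-naive KB-3-1 cells after 72 h compound exposure at 37 °C. Titration series was screened from lowest to highest concentration, with DMSO vehicle plates as background controls.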
# ATXN viability = Viability Counterscreen for Primary qHTS for Inhibitors of ATXN expression; S2 cells (HEK-293 line with an ATXN2-luciferase reporter) viability, CellTiter-Fluor protease fluorescence, 24 h; Potency, µM (doses to about 56.7 µM), hits mostly cytotoxic; actives 0.49% (n = 400,000); also: nearly all actives have a fitted effect of over 40% in size
# TGFb inhibitor = qHTS for Inhibitors of TGF-b; HepG2 CAGA-GFP TGF-b/SMAD3 reporter, GFP fluorescence, 18 h; TGF-beta stimulated, 500 pg/mL final; Potency, µM (highest dose often 46.1 µM), inactives show at the highest dose activity, negative = inhibition, most hits filed as inhibitors; actives 1.2% (n = 410,000); also: % is scaled to controls: 0 for no effect and ±100 for the full control effect; nearly all actives have a fitted effect of over 65% in size
#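 TGF-beta reporter screen: HEPG2 CAGA-GFP, 1% FBS, 500 pg/mL TGF-beta final, 18 h; per-cell GFP summed per well; curves fitted and categorized by class.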
# KB-V1 cytotox = qHTS assay for MDR1-selective chemotherapeutics: Primary screen using the drug-selected MDR subline cells KB-V1; actives 3.4% (n = 400,000); Potency, µM (series often up to 46.1 µM), actives largely listed as cytotoxic; KB-V1 MDR cells viability, CellTiter-Glo, 72 h; also: % is scaled to controls: 0 for no effect and ±100 for the full control effect; nearly all actives have a fitted effect of over 60% in size
#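 In this primary screen, KB-V1 cells overexpressing P-gp are incubated with library compounds (lowest to highest concentration) for 72 h at 37 degrees C before a luminescent ATP viability read.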
# HepG2 tox = qHTS for Inhibitors of TGF-b: Cytotox Counterscreen; HepG2 CAGA-GFP viability, ATP luminescence, 18 h; Potency, µM (series often up to 46.1 µM), for the others: top-dose activity change, negative = cytotoxicity, actives largely listed as cytotoxic; actives 0.76% (n = 410,000); AID 588856, 2011
#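 HepG2 CAGA-GFP cells (1000/well, DMEM with 1% FBS) received compound, then TGF-beta at 500 pg/mL final, and were incubated 18 hours at 37 degrees C. Viability was read by CellTiter-Glo luminescence. Media-only wells were set as complete cell-killing and DMSO as no toxicity.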
# ATXN2 expr inh = Primary qHTS for Inhibitors of ATXN expression; HEK-293 ATXN2-luciferase reporter, luminescence, 24 h; Potency, µM (series often up to 57 µM), without a hit: at the highest dose activity change, negative = inhibition, most hits filed as inhibitors; actives 0.72% (n = 360,000); AID 1745845, 2022; also: % is scaled to controls: 0 for no effect and ±100 for the full control effect; nearly all actives have a fitted effect of over 55% in size
#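 ATXN2-luciferase reporter cells (luciferase flanked by upstream and downstream ATXN2 gene portions) were treated 24 h at 37 °C with compounds at up to 57 uM. SteadyGlo luminescence gave expression; GF-AFC fluorescence gave viability.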
# An asterisk follows results filed as active; i = inactive; ? = inconclusive; nt = no result shown; ! = not active in a repeat. Rows were chosen to be rich in hits. Some 5.9% of all compounds tested hit in one or more screens of this group. Calls follow the shape of the dose curve; as a rule, active = well fitted curve in the direction sought with a large enough effect; inconclusive = small, poorly fitted or top-dose-only effect, or another doubt; inactive = no such curve, though single readings can be large; an effect the other way counts as inactive or inconclusive. Potency is read from the fitted curve at half-maximal effect.
SMILES,KB-3-1 cytotox,ATXN viability,TGFb inhibitor,KB-V1 cytotox,HepG2 tox,ATXN2 expr inh
Cc1ccnc2cc(Cl)cc(Cl)c12,i,nt,14%,i,30%,nt
COc1cccc(-n2c(=O)c3sc4ccccc4c3n(CC(=O)Nc3cccc(Cl)c3)c2=O)c1,i,?,7.9µM*,i,-5%,3%
Cc1cnc(C(=O)Nc2cccc3cccnc23)cn1,5.2µM*,?,2.8µM*,?,-89%,?
COc1cccc2sc(N(CCCN(C)C)C(=O)c3ccc(S(=O)(=O)N4CCc5ccccc5C4)cc3)nc12,i,?,?,i,-79%,?
O=C(Nc1cccc(C(F)(F)F)c1)c1cc2c(=O)c3ccccc3oc2nc1C(F)(F)F,i,i,-1%,21µM*,0%,-19%
Cc1cccc(NC(=O)CN2C(=O)CC(c3ccccc3)Sc3ccccc32)c1 (centres undefined),i,i,36%,?,3%,4%
CCN(CC)c1ccc(NC(=O)c2ccco2)c(C)c1,i,i,1%,i,-2%,18%
CCOc1ccc(-c2nnc(SCC(=O)NCc3ccc(C)cc3)nc2-c2ccc(OCC)cc2)cc1,nt,nt,-19%,nt,11%,nt
COc1ccc2cc(CN(CC3CCCO3)C(=O)Nc3ccccc3OC)c(=O)[nH]c2c1 (centres undefined),5.2µM*,?,-7%,12µM*,1%,-30%
Cc1ccc(/C=N/NC(=O)c2ccc3ccccc3c2)s1,5.8µM*,i,-20%,?,-3%,12%
CCOc1ccc(CCNC(=O)CSc2nc3ncc(Cl)cc3[nH]2)cc1OCC,i,i,-9%,?,-22%,-2%
COc1cc(-c2cnc3c(NC=O)cc(-c4cccc(C(F)(F)F)c4)cn23)cc(OC)c1OC,?,?,?,23µM*,-47%,28µM*
CCCn1c(SCC(=O)Nc2nnc(C(C)C)s2)nc2c1c(=O)n(C)c(=O)n2C,13µM*,i,2%,?,4%,-1%
COc1ccc(-c2n[nH]c3c2C(c2ccc(OC)c(OC)c2)N(c2ccccc2)C3=O)cc1 (centres undefined),?,i,3%,15µM*,-1%,3%
CC(C)N=C(NC#N)SCc1ccccc1F,i,i,-5%,?,-3%,10%
Cn1cccc1C(=O)N1CCN(c2cccc(C(F)(F)F)c2)CC1,i,?,-13%,15µM*,1%,-17%
[O-][n+]1cccc(/C(Cl)=N/OC[C@@H](O)CN2CCCCC2)c1,nt,i,nt,nt,nt,14%
Cc1ccc(NC2=C(Cl)C(=O)c3ccccc3C2=O)cc1,?,nt,?,i,-6%,?
Cc1cc(O)cc2c(=O)c3ccccc3sc12,i,nt,-23%,?,-27%,9%
Cn1cc([N+](=O)[O-])c(C(=O)Nc2ccc(-c3nc4ccccc4o3)cc2)n1,18µM*,i,?,12µM*,11%,nt
CCCn1ncc(CN2CCC(C(=O)Nc3cccc(-c4cccc(F)c4)c3)CC2)c1C,?,i,?,i,18µM*,?
COc1cc(C)ccc1OCCSc1nc(-c2cccc(C)c2)nc2cc(=O)[nH]n12,i,i,-10%,i,-8%,0%
C=CCS/C(N)=N\N=C\c1c(O)ccc2ccccc12,i,i,7.9µM*,i,-78%,19%
Cc1ccc(C)c2c1NC(C(=O)O)C1CC=CC21 (centres undefined),i,nt,-16%,?,-3%,nt
Cc1cccc(Oc2nc(-c3ccncc3)nc3ccccc23)c1,i,i,?,i,i,-18%
SMILES,KB-3-1 cytotox,ATXN viability,TGFb inhibitor,KB-V1 cytotox,HepG2 tox,ATXN2 expr inh
CN(C)/C=N/c1ncc(-c2ncc(C(F)(F)F)cc2Cl)cn1,?,i,-6%,10µM*,-2%,-7%
Cc1nn(-c2ccccc2)c2nc(C3CC3)cc(C(=O)Nc3cccc(F)c3)c12,?,?,?,?,-45%,?
COc1cc(OC)cc(C(=O)NNC(=O)c2nn(C)c(=O)c3ccccc23)c1,?,i,4%,13µM*,2%,-2%
CN(NC(=O)Nc1ccc(Cl)cc1)c1ncc(C(F)(F)F)cc1Cl,?,i,?,16µM*,-32%,2%
COc1ccc(S(=O)(=O)n2nc(-c3ccco3)nc2NCc2ccc(C(C)C)cc2)cc1,i,?,-5%,i,-5%,24%
N#Cc1c(N2CCSCC2)nsc1-c1ccccc1Cl,3.7µM*,i,0%,4.6µM*,-12%,41%
COc1ccccc1CNS(=O)(=O)c1ccc(-c2cc(C)no2)cc1,1.3µM*,i,?,?,-14%,nt
COc1ccc(NC(=S)Nc2cccc3cnccc23)cc1,i,?,0%,i,-3%,7%
N#CCCN(Cc1cccnc1)S(=O)(=O)c1ccc2ccccc2c1,i,?,-3%,23µM*,10µM*,-19%
O=C(CCS(=O)(=O)c1ccccc1)Nc1nc2cc3c(cc2s1)OCO3,i,i,?,i,14%,19%
Cc1noc(C)c1C(=O)Nc1sc2c(c1C(N)=O)CCCCC2,i,i,-9%,21µM*,11%,0%
CCn1c2ccccc2c2cc(NC(=O)COc3ccccc3OC)ccc21,4.6µM*,i,11%,6.5µM*,-26%,-22%
COc1cc(NC(=O)c2cnc(N)s2)cc(C(=O)Nc2cccc(C(F)(F)F)c2)c1,i,35µM*!,?,i,-62%,-5%
COc1ccc(C2=C(Nc3ccccc3)c3ccccc3C2=O)cc1,i,?,?,i,-17%,-24%
CCN(c1ccccc1)S(=O)(=O)c1ccc(Cl)c(NC(=O)CN2CCCCCC2)c1,?,i,?,21µM*,1%,?
CN(C)c1ccc(CNC(=O)c2ccc(NC(=O)N3CCCCc4ccccc43)cc2)cc1,i,i,-18%,i,-16%,6%
